# PubChem BioAssay (Tox21)
# Several values for one entry are separate records, joined by “and”; a condition that tells them apart may be missing. Equal entries are not always repeated. Inconclusive results are not listed. Activity calls are given as the source filed them. Calls come from the whole dose curve; as a rule, active = well fitted curve in the direction sought with a large enough effect in the repeat runs; inconclusive = weak or mixed curves; inactive = no such curve, though single readings can be large; an effect the other way counts as inactive or inconclusive.
# Target: Voltage-gated inwardly rectifying potassium channel KCNH2 (Homo sapiens) (UniProt Q12809)
# Experiment: Human Ether-a-go-go-Related Gene (hERG) channel small molecule antagonists: fluorescence cell-based qHTS assay (AID 1671200);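 for activity change, negative = inhibition: hERG-expressing U2OS cells given a thallium stimulus after FluxOR II dye loading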
# Details: hERG-U2OS cells, FluxOR thallium flux fluorescence; series mostly up to 76.8 µM; activity change, negative = inhibition: at the top concentration
# Method in brief: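 Kinetic two-minute fluorescence traces, sampled at 1 s, were collected following thallium stimulus of U2OS cells (1000 per well) that had been cultured overnight at 37 C and loaded with FluxOR II.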
# % is set by controls: 0 for no effect and ±100 for the full control effect; potency is the fitted concentration of half-maximal effect.
# Note: nearly all actives have a fitted effect of over 50% in size.
# Sequence of Voltage-gated inwardly rectifying potassium channel KCNH2 (Homo sapiens) (Q12809 whole entry, looked up): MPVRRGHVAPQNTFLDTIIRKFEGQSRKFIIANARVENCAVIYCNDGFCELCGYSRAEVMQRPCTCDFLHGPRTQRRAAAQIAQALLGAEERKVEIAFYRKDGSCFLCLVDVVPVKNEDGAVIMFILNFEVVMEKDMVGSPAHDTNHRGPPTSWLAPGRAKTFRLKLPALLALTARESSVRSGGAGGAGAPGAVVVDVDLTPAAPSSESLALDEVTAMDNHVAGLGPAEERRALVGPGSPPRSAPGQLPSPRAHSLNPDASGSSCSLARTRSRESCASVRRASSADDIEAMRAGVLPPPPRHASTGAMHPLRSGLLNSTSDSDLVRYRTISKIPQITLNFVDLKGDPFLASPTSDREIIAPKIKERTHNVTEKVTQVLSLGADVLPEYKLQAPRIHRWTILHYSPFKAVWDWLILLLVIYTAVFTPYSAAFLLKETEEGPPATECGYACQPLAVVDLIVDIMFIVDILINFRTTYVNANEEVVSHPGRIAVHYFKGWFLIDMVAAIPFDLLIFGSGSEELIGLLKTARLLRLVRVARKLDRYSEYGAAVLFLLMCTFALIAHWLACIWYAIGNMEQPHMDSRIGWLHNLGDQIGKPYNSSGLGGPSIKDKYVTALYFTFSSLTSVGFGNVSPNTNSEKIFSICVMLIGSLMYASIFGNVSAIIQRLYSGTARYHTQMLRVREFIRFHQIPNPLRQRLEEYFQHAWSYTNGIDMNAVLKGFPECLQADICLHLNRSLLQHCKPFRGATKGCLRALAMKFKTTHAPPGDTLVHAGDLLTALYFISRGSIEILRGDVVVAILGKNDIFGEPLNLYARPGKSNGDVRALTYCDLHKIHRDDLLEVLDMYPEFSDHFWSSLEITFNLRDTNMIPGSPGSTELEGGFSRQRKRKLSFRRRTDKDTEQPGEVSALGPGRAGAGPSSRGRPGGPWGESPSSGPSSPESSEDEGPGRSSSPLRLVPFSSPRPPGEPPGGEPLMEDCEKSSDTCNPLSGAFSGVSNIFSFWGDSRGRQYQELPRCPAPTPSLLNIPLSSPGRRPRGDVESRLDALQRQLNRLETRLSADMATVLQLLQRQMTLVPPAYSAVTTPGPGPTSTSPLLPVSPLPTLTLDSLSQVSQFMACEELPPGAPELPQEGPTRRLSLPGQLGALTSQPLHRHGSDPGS
SMILES,Potency,"activity change, negative = inhibition"
Cc1c(C)n(Cc2ccccc2)c2ccc(C(=O)OCCN(C)C)cc12,10.7 µM (active),–
S=P(N1CC1)(N1CC1)N1CC1,–,-2.94% (inactive)
O=S(O)O,–,4.11% [at 15.8 µM] (inactive)
CCNc1nc(NC(C)CC)nc(OC)n1 (stereo not given),–,0.899% (inactive)
NCCCCCCNCCCCCCN,–,-2.7% (inactive)
CC(=O)O[C@@H]1C[C@@H]2CC[C@@]1(C)C2(C)C,–,-1.41% (inactive)
O=Cc1ccc(F)cc1,–,-4.32% (inactive)
CCc1ccc(C)nc1,–,-0.562% (inactive)
CC(C)c1ccccc1N,–,0.797% (inactive)
Brc1ccccn1,–,-5.83% (inactive)
CCCCCCC(C)OC(=O)COc1nc(F)c(Cl)c(N)c1Cl (stereo not given),38.9 µM (active),–
CC(C)=CCCC(C)O (stereo not given),–,1.91% (inactive)
C[Si](C)O[Si](C)C,–,-1.03% (inactive)
C=CC(C)C#N (stereo not given),–,5.74% (inactive)
O=C(O)c1cccc(Cl)n1,–,4.02% (inactive)
COc1ccccc1C=O,–,4.69% (inactive)
CCCCCCCC/C=C\CCCCCCCC(=O)NCc1ccc(O)c(OC)c1,–,-11.2% [at 35.3 µM] (inactive)
CN(Cc1cc(Br)cc(Br)c1N)C1CCCCC1,10.7 µM (active),–
CCc1c(Br)c(Br)c(Br)c(Br)c1Br,–,-3.05% (inactive)

SMILES,Potency,"activity change, negative = inhibition"
C=CC(=C)CC/C=C(\C)CCC=C(C)C,–,-2.72% [at 15.8 µM] (inactive)
CCOC(=O)CC(C)O (stereo not given),–,0.336% (inactive)
C=C/C=C/C=C/CCCCC,–,-12.1% [at 15.8 µM] (inactive)
COc1cccc(CCc2ccccc2OCC(CN(C)C)OC(=O)CCC(=O)O)c1 (stereo not given),–,-12.3% [at 35.3 µM] (inactive)
CCCCCCCCCCCCCCCCCO,–,5.95% [at 15.8 µM] (inactive)
c1cc[nH]c1,–,4.01% (inactive)
O=C[C@H](O)[C@H](O)[C@H](O)CO,–,-2.4% (inactive)
N#CSCSc1nc2ccccc2s1,–,-15.8% (inactive)
CCN(CC)c1cccc(C)c1,–,9.42% (inactive)
CC(C)C(=O)OCc1ccccc1,–,-0.893% (inactive)
CCN=C1C=CC(=C(c2ccc(N(CC)CC)cc2)c2ccc(N(CC)CC)cc2)c2ccccc21,0.345 µM (active),–
CC(COC(=O)c1ccccc1)OC(=O)c1ccccc1 (stereo not given),43.6 µM (active),–
CC(C)(C)c1n[nH]c(=O)n(N)c1=O,–,-0.676% (inactive)
COc1ccc2sc(C(=O)Nc3nnn[nH]3)c(OC(C)C)c2c1,–,-0.252% (inactive)
Brc1ccccc1-c1ccccc1,31.4 µM (active),–
CCCCCCCCCCCCOC(=O)c1cc(O)c(O)c(O)c1,inactive,–
CCCCCCCCCC(=O)N(C)C,–,-7.53% (inactive)
OCCC(O)CO (stereo not given),–,2.71% (inactive)
C=CC(=O)OCCN(CC)CC,–,-0.199% (inactive)

# Target: Cytochrome P450 3A4 (Homo sapiens) (UniProt P08684)
# Experiment: Cytochrome P450 Family 3 Subfamily A Member 4 (CYP3A4) small molecule antagonists: luciferase reporter qHTS assay (AID 1671201)
# Details: P450-Glo CYP3A4 enzyme, luciferin luminescence, 1 h; series mostly up to 115 µM; activity change, negative = inhibition: at the top concentration
# Method in brief: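 Proluciferin-to-luciferin conversion by CYP3A4, NADPH-regenerated, 1 h RT; luminescence read as RLU. Ketoconazole as control.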
# Sequence of Cytochrome P450 3A4 (Homo sapiens) (P08684 whole entry, looked up): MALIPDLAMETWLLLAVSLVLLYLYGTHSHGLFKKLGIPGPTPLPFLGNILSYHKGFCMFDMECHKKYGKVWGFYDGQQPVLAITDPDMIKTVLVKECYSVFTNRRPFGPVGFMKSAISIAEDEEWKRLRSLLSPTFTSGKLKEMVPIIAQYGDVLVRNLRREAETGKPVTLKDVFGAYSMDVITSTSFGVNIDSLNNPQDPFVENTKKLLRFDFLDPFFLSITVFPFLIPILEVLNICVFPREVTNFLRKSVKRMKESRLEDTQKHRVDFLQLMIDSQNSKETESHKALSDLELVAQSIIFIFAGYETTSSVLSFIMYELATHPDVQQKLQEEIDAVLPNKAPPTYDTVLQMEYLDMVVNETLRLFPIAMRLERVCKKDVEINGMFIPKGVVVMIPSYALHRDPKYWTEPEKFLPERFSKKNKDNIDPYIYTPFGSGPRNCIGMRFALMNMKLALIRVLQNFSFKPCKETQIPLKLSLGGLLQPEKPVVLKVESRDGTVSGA
SMILES,"activity change, negative = inhibition",Potency
CCNc1nc(NC(C)CC)nc(OC)n1 (stereo not given),9.58% (inactive),–
NCCCCCCNCCCCCCN,–,3.5 µM (active)
O=Cc1ccc(F)cc1,26.8% (inactive),–
CCc1ccc(C)nc1,11% (inactive),–
CC(C)c1ccccc1N,–,28.3 µM (active)
Brc1ccccn1,2.89% (inactive),–
CCCCCCC(C)OC(=O)COc1nc(F)c(Cl)c(N)c1Cl (stereo not given),–,7.96 µM (active)
CC(C)=CCCC(C)O (stereo not given),-2.33% (inactive),–
C[Si](C)O[Si](C)C,0.966% (inactive),–
C=CC(C)C#N (stereo not given),0.331% (inactive),–
O=C(O)c1cccc(Cl)n1,10.2% (inactive),–
COc1ccccc1C=O,3.33% (inactive),–
CCc1c(Br)c(Br)c(Br)c(Br)c1Br,15.7% (inactive),–
C=CC(=C)CC/C=C(\C)CCC=C(C)C,–,16.9 µM (active)
C=C/C=C/C=C/CCCCC,–,16.9 µM (active)
CCCCCCCCCCCCCCCCCO,7.87% [at 23.6 µM] (inactive),–
c1cc[nH]c1,2.79% (inactive),–
O=C[C@H](O)[C@H](O)[C@H](O)CO,6.47% (inactive),–
N#CSCSc1nc2ccccc2s1,-13.2% (inactive),–
CCN(CC)c1cccc(C)c1,-1.39% (inactive),–
CC(C)C(=O)OCc1ccccc1,-4.13% (inactive),–
CCN=C1C=CC(=C(c2ccc(N(CC)CC)cc2)c2ccc(N(CC)CC)cc2)c2ccccc21,–,8.88 µM (active)
CC(COC(=O)c1ccccc1)OC(=O)c1ccccc1 (stereo not given),94.4% (inactive),–
CC(C)(C)c1n[nH]c(=O)n(N)c1=O,-10.1% (inactive),–
Brc1ccccc1-c1ccccc1,34% (inactive),–
CCCCCCCCCCCCOC(=O)c1cc(O)c(O)c(O)c1,–,17.8 µM (active) and 20 µM (active)
C=CC(=O)OCCN(CC)CC,2.63% (inactive),–
